Source: PubChem BioAssay AID1159580 (chemical genetic matrix, 2015)
Where “and” joins values, the source holds several entries; their conditions need not be identical. Identical values can stand only once. About 2,000 (36%) of roughly 5,500 compounds were called active. Inconclusive results (about 18%) are left out. Rule as the data show it: active = normalized growth mostly below about 0.91 (no sharp cut-off); inconclusive = no clear call, values can overlap the other calls; inactive = mostly above about 0.92. The list shows a part of the results.

Experiment: chemical genetic growth profiling, strain panel (AID 1159580);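 also: tested at 20 µM; growth read once vehicle control cultures reached saturation at 30 °C; 1 = growth at the plate median or of vehicle wells; lower values mean less growth of the strain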
Conditions: S. cerevisiae deletion strains, growth OD

Measured: normalized growth

CCN(CC)Cc1ccc(Nc2ccnc3cc(Cl)ccc23)cc1O
inactive: locus YAL021C, strain ccr4, hits give low values 0.986 | locus YAL026C, strain drs2, hits give low values 1.03 | locus YAL030W, strain snc1, hits give low values 1 | locus YBL061C, strain skt5, hits give low values 1.03 | locus YBR009C, strain hhf1, hits give low values 0.96 | locus YBR021W, strain FUR4, hits give low values 0.995 | locus YBR023C, strain chs3, hits give low values 1.03 | locus YBR171W, strain sec66, hits give low values 1.05 | locus YBR229C, strain ROT2, hits give low values 1 | locus YBR231C, strain swc5, hits give low values 0.989 | locus YBR279W, strain paf1, hits give low values 1.01 | locus YCL011C, strain gbp2, hits give low values 1 | locus YCL016C, strain dcc1, hits give low values 1.02 | locus YCL029C, strain bik1, hits give low values 1 | locus YCL061C, strain MRC1, hits give low values 1.01 | locus YCL069W, strain vba3, hits give low values 1.02 | locus YCR088W, strain abp1, hits give low values 1.03 | locus YDL005C, strain med2, hits give low values 1.04 | locus YDL035C, strain GPR1, hits give low values 1.01 | locus YDL040C, strain nat1, hits give low values 1 | locus YDL074C, strain BRE1, hits give low values 1 | locus YDL101C, strain DUN1, hits give low values 1.01 | locus YDL185W, strain tfp1, hits give low values 0.997 | locus YDL192W, strain arf1, hits give low values 0.999 | locus YDR001C, strain nth1, hits give low values 1.03 | locus YDR069C, strain doa4, hits give low values 1.01 | locus YDR101C, strain arx1, hits give low values 0.988 | locus YDR137W, strain rgp1, hits give low values 1.07 | locus YDR150W, strain NUM1, hits give low values 1.01 | locus YDR159W, strain sac3, hits give low values 0.941 | locus YDR162C, strain NBP2, hits give low values 1.02 | locus YDR195W, strain ref2 0.971 | locus YDR297W, strain sur2, hits give low values 1.02 | locus YDR318W, strain mcm21, hits give low values 1 | locus YDR334W, strain swr1, hits give low values 1.02 | locus YDR335W, strain msn5, hits give low values 1.03 | locus YDR388W, hits give low values 0.998 | locus YDR502C, strain sam2, hits give low values 0.997 | locus YEL003W, strain gim4, hits give low values 1.01 | locus YEL037C, strain rad23, hits give low values 1.03 | locus YEL061C, strain CIN8 (second series), hits give low values 1.01 | locus YEL061C, strain CIN8, hits give low values 1 | locus YER015W, strain faa2, hits give low values 1 | locus YER016W, strain bim1, hits give low values 1.03 | locus YER110C, hits give low values 0.999 | locus YER111C, strain swi4, hits give low values 1.03 | locus YER155C, strain BEM2 (second series), hits give low values 0.865 | locus YER155C, strain BEM2, hits give low values 1 | locus YER167W, strain BCK2, hits give low values 1.01 | locus YFR010W, strain ubp6, hits give low values 0.992 | locus YGL078C, strain dbp3, hits give low values 1 | locus YGL086W, strain mad1, hits give low values 0.996 | locus YGL167C, strain pmr1, hits give low values 1.01 | locus YGL173C, strain kem1, hits give low values 0.991 | locus YGL227W, strain vid30, hits give low values 1.01 | locus YGL240W, strain doc1, hits give low values 0.958 | locus YGL248W, strain PDE1, hits give low values 1.01 | locus YGL253W, strain hxk2, hits give low values 1.01 | locus YGR078C, strain PAC10, hits give low values 1 | locus YGR135W, strain pre9, hits give low values 0.994 | locus YGR229C, strain SMI1, hits give low values 1.02 | locus YGR252W, strain gcn5, hits give low values 0.96 | locus YHR013C, strain ard1, hits give low values 0.96 | locus YHR027C, strain rpn1, hits give low values 1.01 | locus YHR030C, strain SLT2, hits give low values 1.01 | locus YHR079C, strain IRE1 (second series), hits give low values 0.999 | locus YHR079C, strain IRE1, hits give low values 1.07 | locus YHR094C, strain hxt1, hits give low values 0.998 | locus YHR129C, strain ARP1, hits give low values 1 | locus YHR142W, strain chs7, hits give low values 1.03 | locus YHR200W, strain rpn10, hits give low values 0.997 | locus YIL066C, strain RNR3, hits give low values 1.02 | locus YIL073C, strain SPO22, hits give low values 1.01 | locus YIL125W, strain kgd1, hits give low values 1 | locus YIR030C, strain dcg1, hits give low values 0.997 | locus YJL092W, strain hpr5, hits give low values 1.01 | locus YJL095W, strain BCK1 (second series), hits give low values 1.01 | locus YJL095W, strain BCK1, hits give low values 1 and 1.05 | locus YJL115W, strain asf1, hits give low values 1.04 | locus YJL129C, strain trk1, hits give low values 1.01 | locus YJL134W, strain LCB3, hits give low values 1.01 | locus YJL154C, strain vps35, hits give low values 1.02 | locus YJL164C, strain tpk1, hits give low values 1 | locus YJL166W, strain qcr8, hits give low values 0.992 | locus YJL168C, strain set2, hits give low values 1 | locus YJL187C, strain SWE1 (second series), hits give low values 1 | locus YJR043C, strain POL32, hits give low values 0.996 | locus YJR066W, strain TOR1, hits give low values 0.992 | locus YJR075W, strain HOC1, hits give low values 1.01 | locus YKL009W, strain mrt4, hits give low values 0.997 | locus YKL068W, hits give low values 0.996 | locus YKL085W, strain MDH1 (second series), hits give low values 0.995 | locus YKL085W, strain MDH1, hits give low values 0.995 | locus YKL160W, strain elf1, hits give low values 1.04 | locus YKL190W, strain CNB1, hits give low values 1.01 | locus YKR001C, strain vps1, hits give low values 0.999 | locus YKR026C, strain gcn3, hits give low values 1.03 | locus YKR091W, strain srl3, hits give low values 1.02 | locus YLL001W, strain dnm1, hits give low values 1.01 | locus YLL026W, hits give low values 1.02 | locus YLL041C, strain sdh2, hits give low values 1.03 | locus YLR027C, strain aat2, hits give low values 1.01 | locus YLR039C, strain RIC1, hits give low values 1.01 | locus YLR058C, strain SHM2, hits give low values 1.01 | locus YLR102C, strain apc9, hits give low values 0.993 | locus YLR113W, strain HOG1, hits give low values 1.06 | locus YLR221C, strain rsa3, hits give low values 0.987 | locus YLR258W, strain gsy2, hits give low values 1.03 | locus YLR262C, strain YPT6 (second series), hits give low values 1.02 | locus YLR262C, strain YPT6, hits give low values 1.06 | locus YLR268W, strain sec22, hits give low values 0.993 | locus YLR320W, strain mms22, hits give low values 0.939 | locus YLR330W, strain CHS5, hits give low values 1.01 | locus YLR342W, strain FKS1 (second series), hits give low values 0.984 | locus YLR342W, strain FKS1, hits give low values 1.01 | locus YLR357W, strain rsc2, hits give low values 1.06 | locus YLR370C, strain arc18, hits give low values 1.02 | locus YLR371W, strain rom2, hits give low values 1 | locus YLR384C, strain iki3, hits give low values 1.01 | locus YLR418C, strain cdc73, hits give low values 0.98 | locus YML016C, strain PPZ1, hits give low values 1 | locus YML032C, strain rad52, hits give low values 0.99 | locus YML120C, strain ndi1, hits give low values 1.02 | locus YML124C, strain tub3, hits give low values 1.01 | locus YMR058W, strain fet3, hits give low values 0.93 | locus YMR078C, strain ctf18, hits give low values 1 | locus YMR125W, strain sto1, hits give low values 1.05 | locus YMR129W, hits give low values 1.02 | locus YMR205C, strain PFK2, hits give low values 0.983 | locus YMR223W, strain ubp8, hits give low values 1 | locus YMR231W, strain pep5, hits give low values 1.01 | locus YMR307W, strain GAS1, hits give low values 1.01 | locus YNL067W, strain RPL9B, hits give low values 1 | locus YNL071W, strain lat1, hits give low values 1.03 | locus YNL128W, strain TEP1, hits give low values 1.02 | locus YNL153C, strain GIM3, hits give low values 0.987 | locus YNL183C, strain NPR1, hits give low values 1 | locus YNL209W, strain ssb2, hits give low values 1.01 | locus YNL233W, strain BNI4, hits give low values 1 | locus YNL248C, strain rpa49, hits give low values 1.03 | locus YNL250W, strain rad50, hits give low values 0.997 | locus YNL271C, strain bni1, hits give low values 1.03 | locus YNL298W, strain CLA4, hits give low values 1.01 | locus YNL307C, strain MCK1, hits give low values 0.997 | locus YNL322C, strain KRE1 (second series), hits give low values 1.05 | locus YNR049C, strain mso1, hits give low values 1.01 | locus YNR052C, strain pop2, hits give low values 1 | locus YOL006C, strain TOP1, hits give low values 1.04 | locus YOL012C, strain htz1 1.13 | locus YOL147C, strain pex11, hits give low values 0.996 | locus YOR001W, strain rrp6, hits give low values 0.995 | locus YOR061W, strain CKA2, hits give low values 1.01 | locus YOR069W, strain VPS5, hits give low values 1 | locus YOR070C, strain gyp1, hits give low values 1.02 | locus YOR080W, strain dia2, hits give low values 1.01 | locus YOR083W, strain WHI5, hits give low values 0.986 | locus YOR106W, strain vam3, hits give low values 1.05 | locus YOR136W, strain idh2, hits give low values 0.995 | locus YOR144C, strain elg1, hits give low values 0.99 | locus YOR184W, strain ser1, hits give low values 0.992 | locus YOR231W, strain MKK1, hits give low values 1.05 | locus YOR265W, strain rbl2, hits give low values 1 | locus YOR270C, strain vph1, hits give low values 1.05 | locus YOR290C, strain snf2, hits give low values 1.02 | locus YOR316C, strain cot1, hits give low values 0.997 | locus YPL051W, strain arl3, hits give low values 1.01 | locus YPL078C, strain atp4, hits give low values 1.03 | locus YPL106C, strain sse1, hits give low values 1.05 | locus YPL240C, strain hsp82, hits give low values 1.02 | locus YPL241C, strain CIN2, hits give low values 1.01 | locus YPL256C, strain CLN2, hits give low values 1.01 | locus YPR119W, strain clb2, hits give low values 1 | locus YPR141C, strain kar3, hits give low values 1.01 | locus YPR163C, strain tif3, hits give low values 1.01 | locus YPR167C, strain met16, hits give low values 1 | strain wtn01, hits give low values 1
active: locus YDR392W, strain spt3, hits give low values 0.737
